Screens: PubChem BioAssay, National Center for Advancing Translational Sciences (NCATS)
Compounds with a hit are over-represented: about 19% of the library has one in this group of screens.
S-ASM inh – Inhibitors of Secretory Acid Sphingomyelinase (S-ASM): qHTS; placental ASM, HMU-PC fluorogenic substrate, 60 min; Potency, µM (highest dose often 57.5 µM), hits mostly inhibitors; hit rate 0.006% among 340,000; AID 504937, 2011
Target sequence (P17405 47-631 limits assumed): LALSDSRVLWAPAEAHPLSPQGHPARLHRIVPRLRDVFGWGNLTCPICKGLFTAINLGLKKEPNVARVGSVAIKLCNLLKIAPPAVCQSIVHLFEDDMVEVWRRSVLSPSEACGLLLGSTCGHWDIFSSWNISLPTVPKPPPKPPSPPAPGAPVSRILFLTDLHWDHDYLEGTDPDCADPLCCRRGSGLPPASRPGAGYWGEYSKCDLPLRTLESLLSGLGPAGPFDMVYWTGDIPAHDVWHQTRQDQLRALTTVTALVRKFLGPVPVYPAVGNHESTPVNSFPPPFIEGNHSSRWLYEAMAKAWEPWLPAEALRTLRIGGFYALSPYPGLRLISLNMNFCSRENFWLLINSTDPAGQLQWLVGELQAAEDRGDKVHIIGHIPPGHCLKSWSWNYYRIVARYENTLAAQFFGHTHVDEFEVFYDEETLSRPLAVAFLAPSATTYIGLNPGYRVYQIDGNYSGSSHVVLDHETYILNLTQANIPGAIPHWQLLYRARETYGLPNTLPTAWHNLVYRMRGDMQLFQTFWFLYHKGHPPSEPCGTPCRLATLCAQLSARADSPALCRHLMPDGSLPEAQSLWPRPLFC
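Fluorogenic HMU-PC substrate (9 uM final) is turned over by placental ASM in 60 min at 37 C after a 10 min compound preincubation. Reaction ended by alkaline stop (pH 10), with fluorescence read at 386/447 nm.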
IL1B secr inh – qHTS for Inhibitors of Inflammasome Signaling: IL-1-beta AlphaLISA Primary Screen | THP-1 LPS/ATP IL-1B secretion, AlphaLISA, 16 h; active compounds read low | activity change, % at 57.5 µM | hit rate 4.7% among 360,000 | AID 743279, 2014; in the data active = activity change below about -50%; inconclusive = mostly about -30% to -49%
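THP-1 cells pretreated 1 hr with compounds (up to 57.5 uM final), then stimulated with LPS (250 ng/mL final) plus ATP (1.25 mM final); secreted IL-1B measured by AlphaLISA after 16 hr, decreased signal indicating inhibition.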
TDP1 cell noCPT – qHTS for Inhibitors of human tyrosyl-DNA phosphodiesterase 1 (TDP1): qHTS in cells in absence of CPT; DT40 Tdp1-/- hTDP1 cells, no CPT, ATP luminescence, 48 h; Potency, µM (doses to about 46.2 µM), hits mostly inhibitors; hit rate 15% among 420,000; AID 686978, 2013; also: nearly all actives have a fitted effect of over 55% in size
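A cellular qHTS used chicken DT40 cells lacking endogenous Tdp1 but carrying stably transfected human TDP1. Compounds were applied without camptothecin, and cell growth kinetics were judged by ATP-dependent luminescence after ≥48 hr.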
TGFb inhibitor – qHTS for Inhibitors of TGF-b; HepG2 CAGA-GFP TGF-b/SMAD3 reporter, GFP fluorescence, 18 h; TGF-beta stimulated, 500 pg/mL final; Potency, µM (series often up to 46.1 µM), actives largely listed as inhibitors; hit rate 1.2% among 410,000; also: nearly all actives have a fitted effect of over 65% in size
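TGF-beta reporter screen: HEPG2 CAGA-GFP, 1% FBS, 500 pg/mL TGF-beta final, 18 h; per-cell GFP summed per well; curves fitted and categorized by class.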
TDP1 cell CPT – qHTS for Inhibitors of human tyrosyl-DNA phosphodiesterase 1 (TDP1): qHTS in cells in presence of CPT; chicken DT40 Tdp1-/-;hTDP1 cells + 20 nM CPT, ATP luminescence, 48 h; Potency, µM (titrated, usually from 46.2 µM), hits mostly inhibitors; hit rate 12% among 420,000; AID 686979, 2013; also: nearly all actives have a fitted effect of over 55% in size
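Chicken DT40 Tdp1-/- cells complemented with human TDP1, 400 cells/well, exposed to compounds plus 20 nM camptothecin for at least 48 h at 37 C; viability read as ATP content by CellTiter-Glo luminescence.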
HepG2 viability – qHTS for Inhibitors of TGF-b: Cytotox Counterscreen. HepG2 CAGA-GFP viability, ATP luminescence, 18 h. Potency, µM (top dose mostly 46.1 µM), most hits filed as cytotoxic. hit rate 0.76% among 410,000. AID 588856, 2011
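HepG2 CAGA-GFP cells (1000/well, DMEM with 1% FBS) received compound, then TGF-beta at 500 pg/mL final, and were incubated 18 hours at 37 degrees C. Viability was read by CellTiter-Glo luminescence. Media-only wells were set as complete cell-killing and DMSO as no toxicity.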
Each line names hits and unclear results; the compound was inactive in the other large screens. Unless noted, calls follow the shape of the dose curve; as a rule, active = well fitted curve in the direction sought with a large enough effect; inconclusive = small, poorly fitted or top-dose-only effect, or another doubt; inactive = no such curve, though single readings can be large; an effect the other way counts as inactive or inconclusive.

CC1CCN(C(=O)c2ccc(SCc3ccccc3F)c([N+](=O)[O-])c2)CC1	IL1B secr inh -60, TDP1 cell noCPT inconclusive
C=CC[C@@H](CC(=O)N[C@@H](CO)Cc1ccccc1)C(=O)N[C@H](COC(=O)[C@@H](CC=C)CC(=O)OC(C)(C)C)Cc1ccccc1	TDP1 cell noCPT 21µM, TGFb inhibitor inconclusive, TDP1 cell CPT 13µM
O=C(NC1CCCCCC1)c1ccc(Cl)c(S(=O)(=O)N2CCOCC2)c1	TDP1 cell noCPT 29µM, TDP1 cell CPT inconclusive
Cc1ccc2c(CC(=O)OCc3cc(=O)n4c(n3)sc3ccccc34)coc2c1	none
Cc1ccccc1N(C)S(=O)(=O)c1nnc(NC(=O)c2ccco2)s1	TDP1 cell noCPT inconclusive, TGFb inhibitor inconclusive, TDP1 cell CPT inconclusive
COc1ccc([C@H]2CC(=O)C=C(c3cc(Cl)ccc3C)C2)cc1	TDP1 cell noCPT inconclusive, TGFb inhibitor inconclusive, TDP1 cell CPT inconclusive
COc1cc(NC(=O)Cn2c(-c3cncs3)nc3ccccc32)cc(OC)c1OC	TGFb inhibitor inconclusive
CCOC(=O)C1CCN(C(=O)CCc2nc3sc4c(c3c(=O)[nH]2)CCCC4)CC1	TDP1 cell noCPT inconclusive
CCN(CC)c1ccc(NS(=O)(=O)c2cc3[nH]c(=O)c(=O)[nH]c3cc2C)c(C)c1	TDP1 cell noCPT inconclusive, TDP1 cell CPT inconclusive (no result: S-ASM inh, IL1B secr inh)
CCOc1nc(-c2ccccc2)ccc1-c1noc(-c2cccnc2)n1	TDP1 cell noCPT 3.7µM
COc1ccc(Cl)cc1NC(=O)CN(C)C(=O)CCNC(=O)c1ccccc1OC	TDP1 cell noCPT inconclusive
O=C(Nc1ccccc1Cl)N1CCCN(c2nc(-c3ccccc3)ns2)CC1	TDP1 cell noCPT inconclusive, TGFb inhibitor inconclusive, TDP1 cell CPT inconclusive
COc1ccc(OC)c(NC(=O)[C@H](Cc2ccccc2)N2Cc3ccccc3C2=O)c1	TDP1 cell noCPT inconclusive, TDP1 cell CPT inconclusive (no result: S-ASM inh, IL1B secr inh)
Cc1c(C(=O)N2CC[C@@H]3CCCC[C@H]3C2)sc2ncnc(NCCc3ccccn3)c12	TDP1 cell noCPT inconclusive (no result: S-ASM inh, IL1B secr inh, TGFb inhibitor, HepG2 viability)
CC(=O)c1cn(CC(=O)Nc2ccc(C)c(C)c2)c2ccccc12	TDP1 cell noCPT inconclusive
Cc1cccc2[nH]c3c(N4CC=C(c5ccc(F)cc5)CC4)ncnc3c12	S-ASM inh inconclusive, IL1B secr inh -92, TDP1 cell noCPT 15µM, TGFb inhibitor inconclusive, TDP1 cell CPT 13µM
CC(C(=O)NC1CCCC1)N1CCN(S(=O)(=O)c2ccc(C(C)(C)C)cc2)CC1 (configuration not stated)	TDP1 cell noCPT 10µM, TDP1 cell CPT 21µM
COc1ccc(NC(=S)Nc2ccccc2)cn1	none
CCN(CC)CC1C(=O)N(c2ccc(OC)cc2)C1c1ccccc1 (configuration not stated)	TDP1 cell noCPT inconclusive
COC(=O)C1(Cc2ccc(O)c(CC3OC3(C)C)c2)OC(=O)C(O)=C1c1ccc(O)cc1 (configuration not stated)	none
Cc1ccc(NS(=O)(=O)c2cc(NC(=O)c3ccc4c(c3)NC(=O)CS4)ccc2Cl)c(C)c1	S-ASM inh inconclusive, IL1B secr inh inconclusive, TDP1 cell noCPT 25.9µM, TGFb inhibitor inconclusive, TDP1 cell CPT inconclusive
CC12CCC(=O)N1C(C(=O)N1CCN(c3ccc([N+](=O)[O-])cc3)CC1)CS2 (configuration not stated)	TDP1 cell noCPT 20.6µM, TDP1 cell CPT inconclusive
Cc1cc(C(=O)Nc2cnc3ccccc3c2)ccc1[N+](=O)[O-]	none
C[C@@]12CCC=C[C@H]1[C@H](c1ccc(F)c(/C=C/c3ccccc3)c1)N(Cc1ccccc1)C2=O	S-ASM inh inconclusive, TDP1 cell noCPT 16µM, TGFb inhibitor inconclusive, TDP1 cell CPT inconclusive
Cc1ccc(Sc2c(C)nn(-c3ccccc3)c2OC(=O)C(C)(C)C)cc1	none (no result: S-ASM inh, IL1B secr inh)
CC12CCC(=O)N1C(C(=O)N1CCN(c3ccc(C(F)(F)F)cc3[N+](=O)[O-])CC1)CS2 (configuration not stated)	TDP1 cell noCPT 25.9µM, TDP1 cell CPT 20.6µM
O=C(CN1C(=O)NC2(CCCC2)C1=O)Nc1cc(C(F)(F)F)ccc1N1CCCCC1	IL1B secr inh -72, TDP1 cell CPT inconclusive (no result: S-ASM inh)
CCCSc1nc2c(c(=O)[nH]1)C(c1ccc(F)cc1F)CC(=O)N2 (configuration not stated)	TDP1 cell noCPT inconclusive, TDP1 cell CPT inconclusive (no result: S-ASM inh, IL1B secr inh)
CCOc1ncnc2c1sc1nc(C)cc(C)c12	none
Cc1ccc(S(=O)(=O)NCC(c2ccc3c(c2)OCO3)N2CCOCC2)cc1 (configuration not stated)	TDP1 cell noCPT inconclusive
Cc1ccc(N(C(=O)c2ccccn2)C(C(=O)NC2CCCCC2)c2ccncc2)cc1 (configuration not stated)	none
CCOc1ccc(NCc2cccn2-c2nnc(N3CCC(C(=O)NCCc4ccc(OC)c(OC)c4)CC3)s2)cc1	TDP1 cell noCPT 10.3µM, TDP1 cell CPT inconclusive (no result: S-ASM inh, IL1B secr inh, TGFb inhibitor)
COc1ccc(C(C)=O)cc1CC(=O)N(Cc1ccccc1)c1ccccc1	TDP1 cell noCPT inconclusive, TGFb inhibitor inconclusive
COn1c(SCC(N)=O)nc2ccccc2c1=O	none
COc1ccc(C(=O)NCCc2sc(-c3cccc(F)c3)nc2C)cc1	TDP1 cell noCPT 16µM, TDP1 cell CPT 23µM (no result: S-ASM inh, IL1B secr inh)
O=C(CSc1nc2ccccc2s1)N1CCCCC1	none
COc1ccc(CCNC(=O)C(=O)NCC2OCCN2S(=O)(=O)c2ccc3c(c2)OCCO3)cc1 (configuration not stated)	TDP1 cell noCPT 16µM, TDP1 cell CPT 21µM
O=S(=O)(N/N=C/c1cccc(OC2CSC2)c1)c1ccccc1	TDP1 cell noCPT inconclusive, TDP1 cell CPT 16µM
Cc1ccc(C)c(S(=O)(=O)N2CCN(C(=O)CCNS(=O)(=O)c3ccccc3)CC2)c1	TDP1 cell noCPT inconclusive
CCCS(=O)(=O)c1ncc(Cl)c(C(=O)Nc2c(C(=O)c3ccccc3)oc3ccccc23)n1	TDP1 cell noCPT inconclusive (no result: S-ASM inh, IL1B secr inh)
N#CC1C(=N)Cc2ccccc2-c2ccccc21 (configuration not stated)	TDP1 cell noCPT 21µM, TDP1 cell CPT inconclusive
CCOC(=O)c1c(C)n(-c2ccccc2)c2ccc(OC(=O)c3ccccc3)cc12	TDP1 cell noCPT 16.4µM, TDP1 cell CPT inconclusive (no result: S-ASM inh, IL1B secr inh)
Cn1c(SCC(=O)NCCc2ccccc2)ncc(C(=O)Nc2ccccc2)c1=O	TDP1 cell noCPT 13µM, TDP1 cell CPT inconclusive
COc1ccc(C(O)c2ncc(-c3ccccc3C)[nH]2)cc1F (configuration not stated)	TDP1 cell noCPT inconclusive, TDP1 cell CPT inconclusive (no result: S-ASM inh)
